Shiga toxin inh – A qHTS for Small Molecule Inhibitors of Shiga Toxin; Vero cells, Shiga toxin protein synthesis inhibition reporter; inhibition, % at 38.7 µM; 9.2% of 290,000 active; in the data active = inhibition mostly above about 28%, no sharp cut-off; inactive = mostly below about 43%
NS1 function inh – qHTS Assay for Inhibitors of Influenza NS1 Protein Function. AID 2326, 2010. 0.4% of 270,000 active. Potency, µM (highest dose often 46.1 µM); calls by dose curve; note: actives are rising curves; nearly all actives have a fitted effect of over 50% in size
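S. cerevisiae expressing influenza A NS1, grown in glucose, washed, then diluted 1:100 into pH 6.0 -URA galactose medium with 23 nl compound. Growth recovery read as OD600; NS1-free strain serves as control.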
CHX counter – Cycloheximide Counterscreen for Small Molecule Inhibitors of Shiga Toxin | cell reporter, cycloheximide protein synthesis inhibition counterscreen | max response, % | 12% of 300,000 active | AID 2314, 2010; in the data active = max response mostly above about 13%, no sharp cut-off; inactive = mostly below about 14%; note: read at 38.3 µM for the half of the compounds with a filed dose
Pf growth 48h – Primary qHTS for delayed death inhibitors of the malarial parasite plastid, 48 hour incubation; P. falciparum luciferase growth in erythrocytes, 48 h; Potency, µM (series often up to 28.7 µM), most hits filed as inhibitors; 5.9% of 310,000 active
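Luminescence readout; reporter = integrated firefly luciferase in P. falciparum. RBC culture at 2% hematocrit, 0.1% parasitemia final, 37 C/5% CO2; decreased signal taken as growth inhibition.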
Pf growth 96h – Primary qHTS for delayed death inhibitors of the malarial parasite plastid, 96 hour incubation. P. falciparum luciferase reporter growth, 96 h. Potency, µM (top dose mostly 28.7 µM), actives largely listed as inhibitors. 6.9% of 320,000 active
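Parasite growth measured via integrated firefly luciferase reporter in P. falciparum. Infected erythrocytes at 2% hematocrit, 0.05% parasitemia final were treated 96 hours at 37 C under 5% CO2, and luminescence was read.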
Giardia FBPA inh – qHTS Assay for Inhibitors of Fructose-1,6-bisphosphate Aldolase from Giardia Lamblia; A8B2U2; Potency, µM (highest dose often 59.6 µM), actives largely listed as inhibitors; 0.71% of 290,000 active; purified Giardia FBPA; note: nearly all actives have a fitted effect of over 55% in size
Target sequence (A8B2U2 whole entry, looked up): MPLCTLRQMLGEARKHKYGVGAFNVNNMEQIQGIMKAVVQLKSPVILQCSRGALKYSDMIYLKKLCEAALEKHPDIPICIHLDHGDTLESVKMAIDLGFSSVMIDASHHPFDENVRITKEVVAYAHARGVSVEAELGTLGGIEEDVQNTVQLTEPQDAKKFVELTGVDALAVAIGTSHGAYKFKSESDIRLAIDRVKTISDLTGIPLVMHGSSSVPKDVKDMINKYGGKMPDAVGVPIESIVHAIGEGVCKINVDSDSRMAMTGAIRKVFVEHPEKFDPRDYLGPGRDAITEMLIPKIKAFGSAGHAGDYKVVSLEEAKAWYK
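Giardia FBPA (40 nM reagent) was preincubated 10 min at RT with compound (up to 57.5 uM final), then substrate plus GAPDH/TPI/NAD/arsenate coupling system with diaphorase/resazurin was added; resorufin fluorescence (525/598 nm) was read after 20 min.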
Hits are given with their value; n = inactive; u = inconclusive; x = no result given; + = active, no number; [ ] = remark or other dose. Sampled rows, rich in hits. Any-hit rate of the full collection: about 21%. Unless noted, calls come from the whole dose curve; as a rule, active = well fitted curve in the direction sought with a large enough effect; inconclusive = small, poorly fitted or top-dose-only effect, or another doubt; inactive = no such curve, though single readings can be large; an effect the other way counts as inactive or inconclusive.

SMILES	Shiga toxin inh	NS1 function inh	CHX counter	Pf growth 48h	Pf growth 96h	Giardia FBPA inh
O=C(NNC(=O)c1ccc(F)cc1F)c1ccc2c(c1)OCO2	62	x	48	n	n	n
CCNC(=S)N/N=C/c1sc(N2CCCCC2)nc1-c1cccs1	+	n	30	0.26µM	0.17µM	n
CC1(C)CC(NC(=O)c2ccc(Cl)c(Cl)c2)CC(C)(C)N1	n	n	n	u	n	n
COC(=O)c1cc(CSc2nc3ccccc3[nH]2)oc1C	36.2	n	32.3	x	n	n
CCOC(=O)CC(NC(=O)CCS(=O)(=O)c1ccc2c(c1)n(C)c(=O)c(=O)n2C)c1ccc(C)cc1 (centres undefined)	n	n	n	n	u	x
O=C(Nc1ccc(Cc2ccncc2)cc1)c1ccc(Br)o1	n	n	15	n	x	n
CC(C)N=c1scc(-c2ccco2)n1/N=C/c1ccc(O)c(O)c1	n	n	43	u	u	n
Cn1nc(C(=O)OCc2ccccc2F)c2ccccc2c1=O	34.7	x	n	n	n	n
COc1cc(NC(=S)Nc2cccc(C)n2)cc(OC)c1OC	n	n	n	n	n	n
CC(=O)Nc1ccc(N(C(=O)c2ccco2)C(C(=O)NC2CCCC2)c2ccncc2)cc1 (centres undefined)	n	n	n	n	u	n
COc1ccc(/C=N/N=C2\SC(CC(=O)O)C(=O)N2c2ccccc2)c(OC)c1 (centres undefined)	n	n	n	n	n	n
CCCNCc1cc(OC)c(OCC(=O)Nc2ccccc2)cc1Br	n	n	n	u	n	n
CC(C)Cc1nnc(NC(=O)c2ccc3c(c2)NC(=O)C(C)S3)s1 (centres undefined)	x	x	x	n	n	x
Cc1cc(NS(=O)(=O)c2ccc(NC(=O)COc3ccccc3C(C)(C)C)cc2)no1	n	u	n	n	10.4µM	x
Cc1cc(C(=O)NNC(=O)/C=C/c2ccco2)c(C)o1	x	x	x	u	n	x
C/C(=N\NC(N)=S)C1C2C3CC4C5CC(C42)C1C53 (centres undefined)	n	x	n	u	u	n
CC(C)c1ccc(CNC(=O)C2CCCN2S(=O)(=O)c2ccccc2)cc1 (centres undefined)	n	n	n	u	u	n
Cc1csc(NC(=O)C2CCN(S(=O)(=O)c3ccccc3F)CC2)n1	n	x	n	n	u	n
O=C(NCCc1ccccc1)C1=CCN(S(=O)(=O)c2ccccc2)CC1	n	n	29.7	n	n	x
COc1ccc(NC(=S)NC(=O)/C=C/c2ccco2)cc1	101	x	43	n	n	n
COc1ccc(O)c(/C=N/Nc2nc(Nc3ccccc3)nc(-n3nc(C)cc3C)n2)c1	n	n	n	1.85µM	2.08µM	n
COc1cccc(CN2CC34CC(c5ccc(C(C)=O)cc5)C(CC3S2(=O)=O)O4)c1 (centres undefined)	n	x	n	x	x	n
CCOc1ccc(NC(=O)CNC(=O)c2ccco2)cc1	n	n	18	n	u	n
N#Cc1cccc(NCC(=O)Nc2cccc(S(=O)(=O)N3CCCCC3)c2)c1	x	x	x	13.1µM	u	x
CCOC(=O)c1c(S(=O)(=O)N2CCCC(C(=O)Nc3ncccc3C)C2)c(C)n(C)c1C (centres undefined)	n	u	n	n	12µM	n
SMILES	Shiga toxin inh	NS1 function inh	CHX counter	Pf growth 48h	Pf growth 96h	Giardia FBPA inh
COCc1ccc(CN2CCc3c([nH]c4ccccc34)C2C(C)(C)C)o1 (centres undefined)	n	n	21	n	n[5.75 µM]	n
O=C(Cc1cccs1)Nc1ccc(Cl)c(S(=O)(=O)N2CCOCC2)c1	x	x	x	10µM	u	x
CCN(CC)c1ccc(NC(=O)Nc2ccccc2C(F)(F)F)cc1	42.0	n	n	u	n	u
COc1ccc(N2CC(C(=O)OCC(=O)Nc3cccc(C)c3C)CC2=O)cc1 (centres undefined)	n	n	n	n	n	n
Cc1ccc2nc(-c3cccc(Br)c3)cc(C(=O)NC3=NCCS3)c2c1	76	n	n	4.7µM	n	n
Cc1ccc2nc(NC(=O)CS(=O)(=O)Cc3ccccc3)sc2c1	n	n	n	n	u	n
O=C(Nc1ccc(C(=O)O)cc1)/C(=C\c1ccc([N+](=O)[O-])cc1)NC(=O)c1ccc(Br)cc1	n	x	n	n	n	n

Screening results from PubChem.
